# Measured values from publication PMC7862700, “An all-to-all approach to the identification of sequence-specific readers for epigenetic DNA modifications on cytosine”.
# Experiments:
# Assay in all cases: DAPPL (digital affinity profiling via proximity ligation, sequencing); 10 mM Tris-HCl pH 7.5, 50 mM NaCl, 1 mM DTT, 4% glycerol, room temperature, 30 min; GST-TFs on glutathione beads, 16-mer random dsDNA library, 0.1% formaldehyde crosslink after washing; high values mean tight binding
# [1] = biological target: T1, FEV (Homo sapiens, UniProt Q99581 1-238); conditions: protein: recombinant; tags: N-terminal GST; dsDNA, one strand shown
# T1 sequence: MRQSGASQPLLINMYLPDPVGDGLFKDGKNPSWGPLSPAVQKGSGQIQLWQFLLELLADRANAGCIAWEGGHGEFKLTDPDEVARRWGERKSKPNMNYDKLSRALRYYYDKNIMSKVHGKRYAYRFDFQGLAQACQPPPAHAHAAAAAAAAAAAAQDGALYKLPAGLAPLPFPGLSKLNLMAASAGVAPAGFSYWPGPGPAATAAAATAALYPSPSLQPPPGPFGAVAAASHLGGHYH
# Method in brief: (§1)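 GST fusions of human transcription factors were expressed in yeast and captured with glutathione beads. Once given DNA barcodes and pooled alongside a tag-only sample, they were incubated for 30 min at room temperature with 200 nmole of a random double-stranded 16-mer DNA library in Tris/NaCl/DTT/glycerol buffer, then washed, crosslinked (0.1% formaldehyde), proximity-ligated, PCR-amplified and sequenced on an Illumina NextSeq500. The binding signal of each hexamer is its read frequency for a factor divided by its frequency for the tag-only sample.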
# [2] = biological target: ETV5 (Homo sapiens, UniProt P41161 1-510); conditions: protein: recombinant; tags: N-terminal GST; dsDNA, one strand shown
# Chain of ETV5 (P41161 whole entry): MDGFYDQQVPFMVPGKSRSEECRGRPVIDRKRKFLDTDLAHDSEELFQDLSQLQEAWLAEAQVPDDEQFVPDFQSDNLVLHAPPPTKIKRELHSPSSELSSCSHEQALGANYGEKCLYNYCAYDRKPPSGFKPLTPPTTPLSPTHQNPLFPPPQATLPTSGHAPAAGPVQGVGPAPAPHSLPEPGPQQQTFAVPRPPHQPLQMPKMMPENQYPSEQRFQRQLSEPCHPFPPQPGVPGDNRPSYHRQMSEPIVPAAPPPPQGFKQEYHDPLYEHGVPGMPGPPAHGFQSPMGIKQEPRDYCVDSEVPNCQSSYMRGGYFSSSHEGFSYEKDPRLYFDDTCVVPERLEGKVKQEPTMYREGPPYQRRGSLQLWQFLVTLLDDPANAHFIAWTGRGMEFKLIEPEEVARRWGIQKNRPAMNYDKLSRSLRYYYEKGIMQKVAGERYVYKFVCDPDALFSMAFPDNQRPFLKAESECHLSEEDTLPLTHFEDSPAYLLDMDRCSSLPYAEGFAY
# Method in brief: as §1
# [3] = biological target: HSF1 (Homo sapiens, UniProt Q00613 1-529); conditions: protein: recombinant; tags: N-terminal GST; chain copies: 3; dsDNA, one strand shown
# Chain of HSF1 (Q00613 whole entry): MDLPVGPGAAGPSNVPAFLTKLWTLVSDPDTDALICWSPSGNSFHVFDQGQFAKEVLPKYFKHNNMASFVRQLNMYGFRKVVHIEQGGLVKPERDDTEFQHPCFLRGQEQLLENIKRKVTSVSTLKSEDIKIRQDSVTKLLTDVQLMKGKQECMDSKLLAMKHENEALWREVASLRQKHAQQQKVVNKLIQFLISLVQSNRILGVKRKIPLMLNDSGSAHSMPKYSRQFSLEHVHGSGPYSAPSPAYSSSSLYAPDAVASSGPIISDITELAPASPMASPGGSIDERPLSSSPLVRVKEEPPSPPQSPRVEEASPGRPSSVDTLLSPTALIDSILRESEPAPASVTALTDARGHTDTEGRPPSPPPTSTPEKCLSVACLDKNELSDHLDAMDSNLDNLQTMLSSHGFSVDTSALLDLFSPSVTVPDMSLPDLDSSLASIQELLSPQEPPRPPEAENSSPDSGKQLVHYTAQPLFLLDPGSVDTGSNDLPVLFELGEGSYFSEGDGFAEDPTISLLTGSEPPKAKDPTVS
# Method in brief: as §1
# [4] = biological target: T2, SPIC (Homo sapiens, UniProt Q8N5J4 1-248); conditions: protein: recombinant; tags: N-terminal GST; dsDNA, one strand shown
# T2 sequence: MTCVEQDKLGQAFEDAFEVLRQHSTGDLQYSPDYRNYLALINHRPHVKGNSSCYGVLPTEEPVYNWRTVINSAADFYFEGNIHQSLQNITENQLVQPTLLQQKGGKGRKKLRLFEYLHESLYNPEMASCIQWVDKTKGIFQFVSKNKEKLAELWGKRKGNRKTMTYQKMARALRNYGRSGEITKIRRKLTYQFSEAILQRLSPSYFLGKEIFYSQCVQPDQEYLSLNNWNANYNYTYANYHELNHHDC
# Method in brief: as §1
# [5] = biological target: ELF4 (Homo sapiens, UniProt Q99607 1-663); conditions: protein: recombinant; tags: N-terminal GST; dsDNA, one strand shown
# Chain of ELF4 (Q99607 whole entry): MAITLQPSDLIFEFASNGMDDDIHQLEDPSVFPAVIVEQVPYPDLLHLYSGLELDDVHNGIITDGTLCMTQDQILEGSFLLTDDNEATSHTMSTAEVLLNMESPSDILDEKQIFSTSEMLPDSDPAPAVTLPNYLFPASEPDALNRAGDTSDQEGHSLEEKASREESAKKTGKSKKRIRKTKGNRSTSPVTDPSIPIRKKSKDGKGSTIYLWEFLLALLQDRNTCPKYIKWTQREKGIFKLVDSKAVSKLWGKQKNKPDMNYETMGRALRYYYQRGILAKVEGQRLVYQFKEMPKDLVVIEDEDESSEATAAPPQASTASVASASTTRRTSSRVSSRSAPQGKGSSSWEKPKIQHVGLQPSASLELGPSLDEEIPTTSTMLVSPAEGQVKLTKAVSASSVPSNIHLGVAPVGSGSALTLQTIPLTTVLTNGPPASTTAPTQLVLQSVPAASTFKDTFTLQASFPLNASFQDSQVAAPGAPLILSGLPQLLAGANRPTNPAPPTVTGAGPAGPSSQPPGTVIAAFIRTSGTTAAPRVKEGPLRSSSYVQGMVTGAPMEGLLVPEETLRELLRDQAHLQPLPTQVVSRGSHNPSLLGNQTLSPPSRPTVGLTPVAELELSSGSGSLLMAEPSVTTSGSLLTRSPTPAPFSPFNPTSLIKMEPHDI
# Method in brief: as §1
# [6] = biological target: T3, ELK4 (Homo sapiens, UniProt P28324-2 1-405); conditions: protein: recombinant; tags: N-terminal GST; dsDNA, one strand shown
# T3 sequence: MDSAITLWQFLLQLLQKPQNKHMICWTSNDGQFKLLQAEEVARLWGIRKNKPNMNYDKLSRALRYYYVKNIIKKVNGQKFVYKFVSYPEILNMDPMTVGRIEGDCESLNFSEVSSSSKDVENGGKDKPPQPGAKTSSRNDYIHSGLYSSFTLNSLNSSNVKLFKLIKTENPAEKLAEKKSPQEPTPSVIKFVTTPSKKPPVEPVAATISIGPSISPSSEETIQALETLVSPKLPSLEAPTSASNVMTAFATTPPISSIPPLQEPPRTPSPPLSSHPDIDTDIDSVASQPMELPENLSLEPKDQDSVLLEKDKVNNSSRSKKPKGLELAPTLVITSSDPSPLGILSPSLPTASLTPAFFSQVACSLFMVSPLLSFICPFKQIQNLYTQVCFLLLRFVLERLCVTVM
# Method in brief: as §1
# [7] = biological target: T4, ETV2 (Homo sapiens, UniProt O00321 1-342); conditions: protein: recombinant; tags: N-terminal GST; dsDNA, one strand shown
# T4 sequence: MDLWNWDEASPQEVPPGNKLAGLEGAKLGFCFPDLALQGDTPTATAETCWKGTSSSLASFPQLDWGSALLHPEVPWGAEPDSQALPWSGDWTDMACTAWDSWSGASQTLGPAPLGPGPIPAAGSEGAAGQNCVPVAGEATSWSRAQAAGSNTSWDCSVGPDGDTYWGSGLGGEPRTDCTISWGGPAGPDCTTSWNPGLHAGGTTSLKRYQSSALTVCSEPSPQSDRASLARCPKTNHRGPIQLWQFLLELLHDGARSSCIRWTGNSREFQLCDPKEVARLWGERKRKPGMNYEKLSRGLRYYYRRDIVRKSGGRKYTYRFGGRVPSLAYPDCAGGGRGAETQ
# Method in brief: as §1
# [8] = biological target: T5, ELF3 (Homo sapiens, UniProt P78545 1-371); conditions: protein: recombinant; tags: N-terminal GST; dsDNA, one strand shown
# T5 sequence: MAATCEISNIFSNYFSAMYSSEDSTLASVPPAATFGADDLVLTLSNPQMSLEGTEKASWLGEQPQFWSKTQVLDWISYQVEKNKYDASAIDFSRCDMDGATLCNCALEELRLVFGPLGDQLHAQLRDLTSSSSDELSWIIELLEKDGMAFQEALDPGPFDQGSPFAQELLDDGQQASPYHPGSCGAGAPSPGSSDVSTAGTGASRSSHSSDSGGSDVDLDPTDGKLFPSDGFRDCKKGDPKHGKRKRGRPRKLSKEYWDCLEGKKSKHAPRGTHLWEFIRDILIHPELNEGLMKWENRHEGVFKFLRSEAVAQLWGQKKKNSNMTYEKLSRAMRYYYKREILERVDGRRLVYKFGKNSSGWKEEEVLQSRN
# Method in brief: as §1
# [9] = biological target: CRX (Homo sapiens, UniProt O43186 1-299); conditions: protein: recombinant; tags: N-terminal GST; dsDNA, one strand shown
# Chain of CRX (O43186 whole entry): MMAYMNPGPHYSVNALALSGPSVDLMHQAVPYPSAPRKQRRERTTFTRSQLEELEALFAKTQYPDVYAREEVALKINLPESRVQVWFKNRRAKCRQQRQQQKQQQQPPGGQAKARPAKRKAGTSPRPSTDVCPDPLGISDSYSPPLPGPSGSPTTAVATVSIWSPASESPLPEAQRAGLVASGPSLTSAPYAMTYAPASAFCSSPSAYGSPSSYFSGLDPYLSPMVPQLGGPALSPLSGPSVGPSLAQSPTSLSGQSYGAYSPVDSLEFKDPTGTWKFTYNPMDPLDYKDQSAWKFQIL
# Method in brief: as §1
sequence,measurement,setting,value
TTCGCC,binding signal,[1],"1.19 fold enrichment (6-mer frequency, TF over GST control)"
same,binding signal,[2],"1.13 fold enrichment (6-mer frequency, TF over GST control)"
same,binding signal,[3],"1.14 fold enrichment (6-mer frequency, TF over GST control)"
same,binding signal,[4],"1.32 fold enrichment (6-mer frequency, TF over GST control)"
same,binding signal,[5],"1.05 fold enrichment (6-mer frequency, TF over GST control)"
same,binding signal,[6],"1.08 fold enrichment (6-mer frequency, TF over GST control)"
same,binding signal,[7],"1.1 fold enrichment (6-mer frequency, TF over GST control)"
same,binding signal,[8],"1.08 fold enrichment (6-mer frequency, TF over GST control)"
same,binding signal,[9],"1 fold enrichment (6-mer frequency, TF over GST control)"
